Results filed as inconclusive are left out. Calls of active or inactive are those of the source. The calls were made as follows, unless noted: active = hit-call score of the fitted dose curve at least 0.9, where 1 is the maximum; inactive = score below 0.9.
Key:
[1] = read-out: Tumor necrosis factor (Homo sapiens) (UniProt P01375); assay: BSK_BT_xTNFa: BioMAP Diversity Plus: BT Assay for Tumor necrosis factor alpha (TNF-alpha) Biomarker Activity (AID 2284230); conditions: primary human B cells with PBMC
Method in brief: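 Endpoint derived in the positive direction versus DMSO vehicle. Cells: B cells together with PBMC, exposed 24 h before TNF-alpha in the medium was read on the Luminex xMAP platform.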

[2] = read-out: Vascular cell adhesion molecule 1 (VCAM1), VCAM1 (gene 7412); assay: BSK_MyoF_VCAM1: BioMAP Diversity Plus: MyoF Assay for Vascular cell adhesion molecule 1 (VCAM1) Biomarker Activity (AID 2284231); conditions: primary human lung fibroblasts
Method in brief: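 ELISA readout of VCAM-1 on human lung fibroblast cultures 24 hours after dosing, analyzed for signal gain relative to DMSO. Overt cytotoxicity was checked by sulforhodamine B total-protein staining in parallel cultures.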

[3] = read-out: Collagen I, COL1A1 (gene 1277); assay: BSK_MyoF_CollagenI: BioMAP Diversity Plus: MyoF Assay for Collagen I Biomarker Activity (AID 2284238); conditions: primary human lung fibroblasts
Method in brief: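 Collagen I levels measured by ELISA on human lung fibroblast cultures 24 h post-dosing, with curve fitting in the positive direction relative to DMSO; SRB staining of parallel wells marked cytotoxicity.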

[4] = read-out: Collagen III, COL3A1 (gene 1281); assay: BSK_MyoF_CollagenIII: BioMAP Diversity Plus: MyoF Assay for Collagen III Biomarker Activity (AID 2284239); conditions: primary human lung fibroblasts
Method in brief: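 Collagen III biomarker quantified by ELISA in human lung fibroblast cultures 24 h after dosing. Activity fitted in the positive direction against DMSO as baseline.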

[5] = read-out: Interleukin 17F (IL17F), IL17F (gene 112744); assay: BSK_BT_xIL17F: BioMAP Diversity Plus: BT Assay for Interleukin 17F (IL17F) Biomarker Activity (AID 2284243); conditions: primary human B cells with PBMC
Method in brief: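 Human B cells co-cultured with PBMC; secreted IL-17F quantified by LumineX xMAP 24 hours after chemical dosing. Activity fitted in the positive direction against DMSO negative control as baseline.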

[6] = read-out: Actin alpha 1 (ACTA1), ACTA1 (gene 58); assay: BSK_MyoF_ACTA1: BioMAP Diversity Plus: MyoF Assay for Actin alpha 1 (ACTA1) Biomarker Activity (AID 2284244); conditions: primary human lung fibroblasts
Method in brief: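 ELISA read-out of a-SMA in primary human lung fibroblast cultures, 24 h post-dosing. Activity scored in the positive direction versus DMSO baseline.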

[7] = read-out: Interleukin 2 (IL2), IL2 (gene 3558); assay: BSK_BT_xIL2: BioMAP Diversity Plus: BT Assay for Interleukin 2 (IL2) Biomarker Activity (AID 2284245); conditions: primary human B cells with PBMC
Method in brief: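 Readout: supernatant IL-2 via Luminex xMAP after 24 h chemical dosing of a B cell/PBMC primary human co-culture. DMSO serves as negative control and baseline; increases in signal were fitted.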

[8] = read-out: Basic fibroblast growth factor (bFGF), FGF2 (gene 2247); assay: BSK_MyoF_bFGF: BioMAP Diversity Plus: MyoF Assay for Basic fibroblast growth factor (bFGF) Biomarker Activity (AID 2284246); conditions: primary human lung fibroblasts
Method in brief: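 Primary human lung fibroblast culture, 24 h compound exposure; ELISA read-out of bFGF. Positive-direction fit vs DMSO baseline. Cytotoxicity: SRB stain (0.1% SRB, 10% TCA fixation, 560 nm) in parallel wells.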

[9] = read-out: Collagen IV, COL4A1 (gene 1282); assay: BSK_MyoF_CollagenIV: BioMAP Diversity Plus: MyoF Assay for Collagen IV Biomarker Activity (AID 2284247); conditions: primary human lung fibroblasts
Method in brief: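 ELISA read-out of Collagen IV in lung fibroblast cultures, 24 h post-dosing; gain of signal relative to DMSO vehicle baseline defines activity.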

[10] = CCTE_Mundy_HCI_Cortical_NOG_NeuronCount: CCTE's Neurite Outgrowth Assay in rat cortical cells for Neuron Count, Mundy Lab (AID 2284236; active = hit-call score of the fitted dose curve at least 0.9, where 1 is the maximum;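 also: neurons counted by imaging betaIII-tubulin and Hoechst stained cortical cells; cells exposed to compound for about 48 hours before fixation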)
Method in brief: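 Read-out: neuron number by high-content imaging of betaIII-tubulin (Alexa Fluor-488) and Hoechst-labelled rat primary cortical cells.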

[11] = CCTE_Mundy_HCI_Cortical_NOG_BPCount: CCTE's Neurite Outgrowth Assay in rat cortical cells for Branch Point Count, Mundy Lab (AID 2284237);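 as to AC50: branch points counted about two days after chemical exposure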
Method in brief: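 Measured 50.33 h after dosing, this morphology endpoint uses rat primary cortical cultures labelled for betaIII-tubulin. Branch points are quantified by high-content imaging, with DMSO as negative control and baseline.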

[12] = CCTE_Mundy_HCI_hNP1_Casp3_7: CCTE's Caspase-Glo 3/7 Assay in human neuroprogenitor cells for Apoptosis, Mundy Lab (AID 2284240)
Method in brief: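 Apoptosis is scored by activated caspase-3/7 luminescence in WA09-derived neural progenitor cells, measured 26.5 h after chemical dosing. Values represent gain of signal relative to DMSO vehicle.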

[13] = CCTE_Mundy_HCI_hNP1_CellTiter: CCTE's Cell Titer-Glo 2 Assay in human neuroprogenitor cells for Viability, Mundy Lab (AID 2284241; active = hit-call score of the fitted dose curve at least 0.9, where 1 is the maximum;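 as to AC50: a hit is a drop in ATP luminescence versus DMSO meaning reduced viability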)
Method in brief: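 Human neural progenitor cells (hNP1, WA09-derived) were plated on poly-L-ornithine/laminin and grown 40 to 44 hours at 37 °C, 5% CO2 before chemical addition. Twenty-four hours later, ATP was measured by CellTiter-Glo luminescence; loss of signal versus DMSO indicates reduced viability.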

[14] = UKN4_HCS_LUHMES_cell_viability: Viability Assessment in the University of Konstanz (UKN) Leist Lab Neurite Outgrowth Assay in human LUHMES cells (UKN4) (AID 2284232)
Method in brief: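 Day-2 differentiated LUHMES, 30000 cells/well, dosed ~30 min–2 h post-seeding; 24 h treatment incl. staining; Hoechst H-33342 + calcein-AM at 23.5 h; HCS imaging; DMSO-normalized, bidirectional fit.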

[15] = UKN2_HCS_IMR90_cell_viability: Viability Assessment in the University of Konstanz (UKN) Leist Lab Neural Crest Cell Migration Assay in human induced IMR90 Pluripotent Stem Cells (UKN2) (AID 2284233);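 also: cells exposed to compound for 24 h after a 24 h migration phase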
Method in brief: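 After calcein-AM/Hoechst staining, viability is quantified by high-content fluorescence imaging, relative to DMSO, in iPSC (IMR90)-derived neural crest cells. Exposure lasts 24 h, starting after a 24 h migration period on PLO/laminin/fibronectin coating.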

[16] = CCTE_Mundy_HCI_Cortical_Synap_Neur_Matur_NeuronCount: CCTE's Synaptogenesis and Neurite Maturation Assay in rat cortical cells for Neuron Count, Mundy Lab (AID 2284242; active = hit-call score of the fitted dose curve at least 0.9, where 1 is the maximum;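 as to AC50: neuron number from Hoechst nuclei and MAP2 staining by high-content imaging; hits reduce neuron count versus DMSO baseline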)
Method in brief: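 Rat cortical cultures; AraC DIV 5; chemical dosing + media change DIV 7 to DIV 12 (288.33 h readout). Fix, Hoechst, anti-MAP2/anti-synaptophysin immunostain; HCI neuron count vs DMSO baseline.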

Measured: AC50

Tumor necrosis factor (Homo sapiens), sequence (P01375 whole entry, looked up): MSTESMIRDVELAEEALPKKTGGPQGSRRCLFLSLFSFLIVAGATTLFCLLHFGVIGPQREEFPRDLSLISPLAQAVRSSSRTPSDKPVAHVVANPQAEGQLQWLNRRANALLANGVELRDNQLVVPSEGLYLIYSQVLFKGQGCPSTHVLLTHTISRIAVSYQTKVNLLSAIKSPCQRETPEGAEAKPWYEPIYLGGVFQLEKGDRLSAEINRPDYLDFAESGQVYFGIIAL

O=C1C=CC(=O)c2ccccc21
active: [1] 0.812 µM | [2] 3.72 µM | [3] 4.3 µM | [4] 4.13 µM | [5] 0.61 µM | [6] 4.42 µM | [7] 0.714 µM | [8] 4.17 µM | [9] 2.56 µM

CCN(CC)C(=O)C(Cl)=C(C)OP(=O)(OC)OC
inactive: [1] | [2] | [3] | [5] | [7] | [8] | [9]
active: [4] 0.016 µM | [6] 0.0702 µM

CCOP(=S)(OCC)OP(=S)(OCC)OCC
inactive: [1] | [2] | [3] | [4] | [5] | [6] | [7] | [8] | [9]

CCOP(=O)(OCC)SCCSCC
inactive: [1] | [2] | [3] | [4] | [5] | [6] | [7] | [8] | [9]

CCC(C)(C#N)N=NC(C)(C#N)CC (stereo unspecified)
inactive: [1] | [2] | [3] | [4] | [5] | [6] | [7] | [8] | [9]

Oc1c(Br)cc(Br)cc1Br
active: [2] 15.4 µM | [3] 29.9 µM | [9] 20 µM
inactive: [1] | [4] | [5] | [6] | [7] | [8]

[Cl][Sn]([c]1ccccc1)([c]1ccccc1)[c]1ccccc1
active: [1] 0.495 µM | [2] 0.0907 µM | [3] 0.0894 µM | [4] 0.402 µM | [5] 0.302 µM | [6] 0.102 µM | [7] 0.395 µM | [8] 0.324 µM | [9] 0.286 µM

CS(=O)(=O)c1ccc(C(=O)C2C(=O)CCCC2=O)c(Cl)c1COCC(F)(F)F
inactive: [10] | [11] | [12] | [13]

Oc1cccc(-c2ccccc2)c1
inactive: [1] | [5] | [7] | [8] | [9]
active: [2] 32.3 µM | [3] 20 µM | [4] 31.3 µM | [6] 33.6 µM

CCOP(=O)(OCC)OC(=CCl)c1ccc(Cl)cc1Cl
active: [2] 31.2 µM | [3] 35.8 µM | [4] 30.7 µM | [6] 30.5 µM | [7] 20 µM
inactive: [1] | [5] | [8] | [9]

CNC(=O)CSP(=O)(OC)OC
inactive: [14] | [15] | [10] | [11] | [12] | [13]

CC(C)N(C(=O)CCl)c1ccccc1
active: [1] 12 µM | [2] 2.36 µM | [3] 3.62 µM | [4] 1.12 µM | [5] 8.76 µM | [6] 2.84 µM | [7] 11.8 µM | [8] 4 µM | [9] 4.16 µM

Cc1cc(Cl)ccc1OC(C)C(=O)O (stereo unspecified)
inactive: [1] | [2] | [3] | [4] | [5] | [6] | [7] | [8] | [9]

CC(C)[C@@H](Nc1ccc(C(F)(F)F)cc1Cl)C(=O)OC(C#N)c1cccc(Oc2ccccc2)c1 (stereo partly specified)
inactive: [11] | [12] | [13] | [16]

O=S1OC[C@@H]2[C@H](CO1)[C@]1(Cl)C(Cl)=C(Cl)[C@@]2(Cl)C1(Cl)Cl (stereo partly specified)
inactive: [15]
active: [14] 27 µM

NC(=O)c1ccc(N)nc1
active: [11] 11.4 µM | [16] 7.58 µM
inactive: [10] | [12] | [13]

CCOCn1c(-c2ccc(Cl)cc2)c(C#N)c(Br)c1C(F)(F)F
active: [15] 15.1 µM | [10] 58 µM | [11] 18.6 µM | [12] 10.5 µM | [13] 13.5 µM | [16] 12.1 µM

Source: PubChem BioAssay (EPA / NIEHS)
